# Assay results as given in PubChem BioAssay.
# Values without a mark were called inactive. No rule for the calls is given here.
# Biological target: Pantothenate synthetase (Mycobacterium tuberculosis (strain ATCC 25618 / H37Rv)) (UniProt P9WIL5)
# Assay: Coupled enzyme confirmation of inhibitors against recombinant Mtb PanC (AID 375);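 also: 0% = full reaction with vehicle and 100% = no enzyme background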
# Settings: coupled enzyme assay; at 10 µM, stronger effect = higher value
# Pantothenate synthetase (Mycobacterium tuberculosis (strain ATCC 25618 / H37Rv)), sequence (P9WIL5 whole entry, looked up): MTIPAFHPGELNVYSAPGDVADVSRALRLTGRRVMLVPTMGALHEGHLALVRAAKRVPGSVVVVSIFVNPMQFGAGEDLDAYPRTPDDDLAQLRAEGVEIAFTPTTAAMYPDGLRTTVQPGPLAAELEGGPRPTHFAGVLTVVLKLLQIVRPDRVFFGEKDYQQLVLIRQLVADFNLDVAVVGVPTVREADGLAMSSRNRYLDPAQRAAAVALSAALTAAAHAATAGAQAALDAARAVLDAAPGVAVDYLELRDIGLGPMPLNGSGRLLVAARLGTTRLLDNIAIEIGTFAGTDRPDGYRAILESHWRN
row,Compound,inhibition
1,O=S(=O)(c1ccc(OCC(O)CN2CCC(Cc3ccccc3)CC2)cc1)N1CCOCC1 (stereo not given),1%
2,CCc1nnc(NC(=O)c2ccc(S(=O)(=O)NC3CCCCC3)cc2)s1,0%
3,Cc1ccc(C)c(S(=O)(=O)NCc2cccnc2)c1,7%
4,CCOc1cccc(/C(O)=C2/C(=O)C(=O)N(CCN3CCOCC3)C2c2cccnc2)c1 (stereo not given),0%
5,N#CC1=C(N)Oc2cc(O)ccc2C1C1CCCCC1 (stereo not given),0%
6,CCN(CC)C(=O)CSc1nnc([C@@H](N)Cc2ccccc2)o1,0%
7,Cc1csc(SCC(=O)NC(=O)NCc2ccccc2)n1,9%
8,CCOC(=O)CSc1nc2cc(C(=O)NCc3ccco3)ccc2c(=O)n1C1CCCCC1,0%
9,CC1CN(C(=O)c2scc3c2OCCO3)CC(C)O1 (stereo not given),2%
10,Cc1ccc(S(=O)(=O)NCCNC(=O)c2ccccc2)cc1,4%
11,CC(NC(=O)c1ccc2c(c1)OCO2)C(c1cccs1)N1CCOCC1 (stereo not given),9%
12,COc1ccc(S(=O)(=O)N2CCCC2C(=O)Nc2ccc(O)cc2)cc1 (stereo not given),0%
13,Cc1cc(CN2CCN(CCC#N)CC2)c(O)c(C2(C)CCCCC2)c1,0%
14,Cc1nc2ccc(CCO)cc2s1,0%
15,CCc1nnc2c3cnn(-c4ccccc4)c3ncn12,0%
16,COCCn1c(CN2CCN(c3ccccc3F)CC2)nc2c1c(=O)n(C)c(=O)n2C,6%
17,COC(=O)Cn1c(CCS(=O)(=O)c2ccc(C)cc2)nc2ccccc21,1%
18,COc1ccc(S(=O)(=O)N2CCC(C(=O)NCc3ccco3)CC2)cc1,2%
19,CCOc1ccc2[nH]c(O)c(NC(C)=O)c2c1,0%
20,CC1=CCC2C(=O)N(c3nc(C)cc(C)n3)C(=O)C2C1 (stereo not given),0%

row,Compound,inhibition
1,CCSc1nnc(NC(=O)CSc2nnc(Cc3cccn3C)n2-c2ccc(C)cc2)s1,5%
2,O=C(NCCc1ccccn1)c1ccc(COc2ccccc2)o1,0%
3,CC(NCCC(c1ccccc1)c1ccccc1)c1ccccc1 (stereo not given),0%
4,Cc1cc(C(=O)NCc2ccc(S(N)(=O)=O)cc2)cs1,16%
5,COc1ccccc1CNC(=O)C(C)NS(=O)(=O)c1ccccc1 (stereo not given),3%
6,CCOC(=O)c1sc2nc(NC(=O)C3CCCCC3)sc2c1C,2%
7,CCOC(=O)CSc1nnc(-c2ccc(S(=O)(=O)N3CCOCC3)cc2)n1-c1ccccc1,3%
8,O=C(c1ccccc1)N1CCN(CC2CC=CCC2)CC1 (stereo not given),0%
9,CC(O)c1cc2c(cc1NC(=O)c1cnn3c1NC(c1ccco1)CC3C(F)(F)F)OCO2 (stereo not given),0%
10,C=CCNC(=O)c1ccc(Cl)cc1Cl,0%
11,C/C=C(/C(=C/C)c1ccc(O)cc1)c1ccc(O)cc1,0%
12,COc1ccc(C2=CC(=O)OC3(CCCCC3)O2)cc1,0%
13,O=C1CN=C(Nc2cccc(C(F)(F)F)c2)N1C1CCCC1,0%
14,CCOc1ccc2cc(C#N)c(SCC(=O)N3CCOCC3)nc2c1,0%
15,Cc1ccc(OCc2nnc(SCC(=O)N3CCOCC3)n2C)cc1,0%
16,COc1cc(NC(=O)NC(C)(C(F)(F)F)C(F)(F)F)cc(OC)c1OC,0%
17,CCCNC(=O)C1CC(=O)N(c2ccc(OCC(=O)Nc3cc(C)cc(C)c3)cc2)C1 (stereo not given),0%
18,COc1ccc(CCNC(=O)CSc2nncn2N)cc1OC,5%
19,O=C(c1ccc2nc(N3CCCCC3)sc2c1)N1CCN(c2ccccn2)CC1,0%
20,CCn1c(C(C#N)/C(=N\S(=O)(=O)c2cccs2)c2ccccc2)nc2ccccc21 (stereo not given),6%
